# Experimental data published in PubChem BioAssay (NCI).
# About 83,000 compounds went through this panel and 20% of them were active in at least one assay; those are over-represented in the sample as a whole.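 96-well plates, one dose, 48 hours. Percent growth reported; active if below 10.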 A number with no mark means an inactive call. Active and inactive are the calls of the source.
# System: MOLT-4 leukemia
# Assay: NCI-60 one-dose screen, 48 h (100 = growth as untreated, 0 = no growth, -100 = all killed)
# Conditions: 10 µM unless noted
row,SMILES,growth
1,COc1ccc2[nH]c(O)c(N=Nc3nc(-c4ccc(C#N)cc4)cs3)c2c1,84.2%
2,COc1ccc(-c2nc3ccc(-c4nnc(SCC(=O)Nc5ccc(/C(C)=N\O)cc5)o4)cc3[nH]2)cc1,55.9%
3,CCCCCCCCCCCCCCCCCC(=O)Nc1ccc(OC)cc1,102%
4,CCN1C(=O)N(CC)C2NNC(Sc3c(C(=O)O)c4ccccc4n(CCC(C)C)c3=O)=NC21 (stereo not drawn),3.81% (active)
5,COc1ccc(/C=C/c2nc3ccccc3n3c(-c4cccc([N+](=O)[O-])c4)nnc23)cc1,-36.5% (active)
6,COc1ccc(NC(=O)N/N=C/c2c[nH]c3ccccc23)cc1,20.5%
7,CCC(=O)c1cc(C(=O)OC)c2ccc3c4ccccc4ccc3n12,94.8%
8,Cc1oc(-c2ccccc2)nc1CN[C@@H]1C[C@@H]2C[C@H]([C@H]1C)C2(C)C,0.127% (active)
